Measurements taken from ChEMBL document CHEMBL3988442, “University of Dundee, Small-Polar-MMV Screening Library” (2021).
About 13,000 (27%) of roughly 48,000 compounds showed an effect of 50% or more. The list shows a part of the results.

System: Wolbachia pipientis
Experiment: Anti-Wolbachia Cell-Based Screen
Assay type: functional
Parameters: scale not given: in the data most compounds retested in dose-response had high values
Details: 5 µM

Compared with `CCN(CC)CCCC(C)NC(=O)c1ccccc1-n1cccn1` (stereo not drawn), `Cc1nc(-c2ccco2)ccc1C(=O)N1CCCC1Cn1cccn1` (stereo not drawn) is lower in “Percent Effect” value: 7.306% for the first, -3.884% for the second.

Compared with `Cc1csc(CN(C)C(=O)Nc2cc(F)cc(N3CCCC3)c2)n1`, `OCc1csc(N2CCCN(Cc3ccc(F)cc3)CC2)n1` is higher in “Percent Effect” value: 1.916% for the first, 11.91% for the second.

Going from `Cc1cc(CN2CCN(C(=O)C3CCC3)[C@@H]3CS(=O)(=O)C[C@@H]32)ccc1F` to `Cn1cnnc1C1CCCN(C(=O)NCCc2ccccc2F)C1` (stereo not drawn), the “Percent Effect” value rises from -7.739% to -7.484%.

First: COCc1cccc(NS(=O)(=O)c2cc(C(=O)O)cs2)c1
Second: COc1cccc(OCC2CCCN(c3cc(C(N)=O)ccn3)C2)c1 (stereo not drawn)
The “Percent Effect” value of the first is lower: -2.674% for the first, 12.14% for the second.

Compared with `CC(=O)N1CCCN(C(=O)NCCCc2cn[nH]c2C)CC1`, `Cc1[nH]ncc1CCCNC(=O)N1CCC(C(N)=O)CC1` is lower in “Percent Effect” value: 5.241% for the first, -4.643% for the second.

Compared with `Cn1cc(CCNC(=O)N2CCCC(c3nncn3C)C2)cn1` (stereo not drawn), `COc1ccc(CCNC(=O)N2CCCC(c3nncn3C)C2)cc1` (stereo not drawn) is lower in “Percent Effect” value: 107% for the first, 95.68% for the second.

First: COc1ccccc1CCNC(=O)N1CCCC(c2nncn2C)C1 (stereo not drawn)
Second: Cc1ccccc1CCNC(=O)N1CCCC(c2nncn2C)C1 (stereo not drawn)
The “Percent Effect” value of the first is lower: 0.4535% for the first, 7.468% for the second.

First: Cc1[nH]ncc1CCCNC(=O)N1CCCC(c2nncn2C)C1 (stereo not drawn)
Second: COc1ccc(CC(=O)N2CCCC(c3nncn3C)C2)cc1 (stereo not drawn)
The “Percent Effect” value of the first is higher: 131.8% for the first, -3.253% for the second.

First: CCOc1cc(CN(C)CCOC)ccc1OC(F)F
Second: COc1ccccc1S(=O)(=O)CCOC(C)C
The “Percent Effect” value of the first is higher: 9.652% for the first, 8.609% for the second.

Compared with `CN(C)C(=O)c1cccc(NC(=O)Cc2cc(F)ccc2F)n1`, `CC(=O)NCCCNCc1cc(F)ccc1Br` is higher in “Percent Effect” value: -6.771% for the first, 10.59% for the second.

Going from `CS(=O)(=O)NCCCNCc1cc(F)ccc1Br` to `CCS(=O)(=O)NCCNCc1cc(F)ccc1Br`, the “Percent Effect” value falls from 85.45% to 5.201%.

First: O=C(c1cnc(-c2ccco2)s1)N1CCCCC1Cn1cccn1 (stereo not drawn)
Second: O=C(c1cnc(-c2ccco2)s1)N1CCCC1Cn1cccn1 (stereo not drawn)
The “Percent Effect” value of the first is higher: 80.46% for the first, -5.367% for the second.

Compared with `Cc1sc(-c2ccco2)nc1C(=O)N1CCCC1Cn1cccn1` (stereo not drawn), `Cc1cnn(CC2CCCN2C(=O)c2cnc(-c3ccco3)s2)c1` (stereo not drawn) is higher in “Percent Effect” value: 99.48% for the first, 107.8% for the second.

First: CC(C)Oc1ccc(CSc2nnc(CN3CCCC3=O)o2)cc1
Second: Cc1ccc(OCC2CCCN(Cc3ccc(CO)o3)C2)cc1 (stereo not drawn)
The “Percent Effect” value of the first is higher: -8.061% for the first, -15.89% for the second.

Compared with `OCc1csc(N2CCN(Cc3cccc(F)c3)CC2)n1`, `OCc1csc(N2CCCC(COc3cccc(F)c3)C2)n1` (stereo not drawn) is higher in “Percent Effect” value: -8.687% for the first, 96.77% for the second.

Compared with `Cc1ccc(OCC2CCCN(c3cc(C(N)=O)ccn3)C2)cc1` (stereo not drawn), `Cc1ccc(OCC2CCCN(c3nc(CO)cs3)C2)cc1` (stereo not drawn) is higher in “Percent Effect” value: 0.1163% for the first, 87.49% for the second.

For `COc1ccc(OCC2CCCN(c3nc(CO)cs3)C2)cc1` (stereo not drawn), the “Percent Effect” value was 99.62%.
